# Screening data (PubChem)
# DAX1 inh-1: DAX1 (NR0B1) inhibitors on StAR promoter, primary screen, cell-based, luminescence, SF-1 (NR5A1), full-length DAX-1 | HEK293T StAR-luciferase reporter, SF-1/DAX-1 repression relief | inhibition, % at 6.8 µM | 370,000 compounds, 1.1% hits | AID 652010, 2013;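 active = inhibition above the mean over all tested compounds plus 3 SD, cut at about 3.6% in these data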;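 also: 0% = DAX-1 cells with DMSO and 100% = cells lacking DAX-1 with DMSO; higher inhibition means more luminescence from relief of DAX-1 repression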
# ssDAF-12 act: S. stercoralis DAF-12 nuclear receptor activators, primary screen, cell-based, luminescence, HEK293, GRIP1 co-expression, lit1-tk-luc; 370,000 compounds, 1% hits; activation, % at 6.8 µM; AID 652126, 2013; HEK293 ssDAF-12/GRIP1 lit1-tk-luc reporter; % of 3 µM dafachronic acid response;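 active = activation above the mean over all tested compounds plus 3 SD, cut at about 0.9% in these data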;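 also: 0% = DMSO-only wells and 100% = 3 µM delta7-dafachronic acid wells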
# DAX1 inh-2: DAX1 (NR0B1) inhibitors, primary screen, cell-based, HEK293, Gal4-DAX1, luciferase luminescence; Nuclear receptor subfamily 0 group B member 1 (Homo sapiens), P51843; HEK293 Gal4-DAX1 luciferase reporter; inhibition, % at 6.75 µM; 340,000 compounds, 0.99% hits;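 active = inhibition above the mean over all tested compounds plus 3 SD, cut at about 4.2% in these data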;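 also: 0% = DAX1-transfected cells with DMSO and 100% = empty-vector control cells with DMSO; inhibition shows as a rise in luminescence from relieved DAX1 repression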
# Target sequence (P51843 207-470 limits assumed): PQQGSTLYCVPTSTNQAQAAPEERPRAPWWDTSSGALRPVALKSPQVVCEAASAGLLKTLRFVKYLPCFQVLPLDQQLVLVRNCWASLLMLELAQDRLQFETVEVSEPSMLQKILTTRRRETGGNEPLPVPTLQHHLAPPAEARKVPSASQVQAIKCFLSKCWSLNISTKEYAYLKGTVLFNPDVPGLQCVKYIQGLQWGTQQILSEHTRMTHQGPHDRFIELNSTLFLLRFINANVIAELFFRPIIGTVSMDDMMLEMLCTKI
# AHR act: AHR activators, primary screen, cell-based, luminescence, luciferase reporter, human. Aryl hydrocarbon receptor (Homo sapiens), P35869. AHR-responsive luciferase reporter cells. activation, % at 5 µM. 320,000 compounds, 2.5% hits. AID 2796, 2010; in the data active = activation above about 47%;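 also: 0% = vehicle wells and 100% = reference agonist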
# hcDAF-12 act: H. contortus DAF-12 nuclear receptor activators, primary screen, cell-based, luminescence, HEK293, lit1-tk-luc reporter | activation, % at 6.8 µM | HEK293 hcDAF-12 lit1-tk-luc reporter; 0% DMSO, 100% Δ7-dafachronic acid | AID 652067, 2013 | 370,000 compounds, 1.4% hits;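 active = activation above the mean of all tested compounds plus 3 SD, cut at about 5.5% in these data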;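 also: 100% = response to 3 µM Δ7-dafachronic acid high control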
# hgDAF-12 ag: H. glycines DAF-12 receptor agonists, primary screen, cell-based, luminescence, HEK293, GAL4 fusion, UAS-luciferase; Nuclear hormone receptor DAF-12 (Heterodera glycines), GAL4 fusion; activation, % at 6.8 µM; 370,000 compounds, 1.8% hits; HEK293 GAL4-hgDAF12 UAS-luciferase reporter, agonist luminescence; normalized to butyrate control;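 active = activation above a cutoff set at the mean of all screened compounds plus 3 SD, cut at about 10% in these data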;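 also: 0% = DMSO wells and 100% = sodium butyrate wells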
# The depositor's hits bear a star; nt = no result given. This is a sample that favours compounds with a hit; in the whole collection about 5.7% have one here.
SMILES,DAX1 inh-1,ssDAF-12 act,DAX1 inh-2,AHR act,hcDAF-12 act,hgDAF-12 ag
COc1ccc(N2CCN(C(=O)c3ccc(-c4nc5ccccc5s4)o3)CC2)cc1,2.5,-0.2,-0.6,69.2*,3.2,2.9
CC(=O)c1cnc(Nc2cccc(Cl)c2Cl)s1,2.4,-0.5,2.5,3.0,1.9,12.9*
COc1ccc(C(=O)/C=C\c2ccc(NC(=O)c3cccs3)cc2)cc1,-0.5,0.3,-2.0,4.5,6.5*,0.3
Cc1cccc(C)c1-n1nnnc1C1(C)CCC(=O)N1Cc1cccnc1 (stereo not drawn),-0.1,-1.1,nt,nt,0.0,1.2
Cc1onc(-c2ccccc2Cl)c1C(=O)Nc1ccc(-c2cn3cccnc3n2)cc1,nt,nt,-2.7,2.9,nt,nt
Cc1cccc(-n2c(O)cnc2Nc2nc(C)cc(C)n2)c1,0.2,0.2,nt,64.8*,-2.4,4.5
COC(=O)c1sc(NC(=O)c2cc3c(s2)CCCC3)nc1C,1.9,-1.1,-0.3,-16.6,4.5,7.0
COC(=O)c1cccc(NC(=O)c2cccc(-n3cnnn3)c2)c1,-1.7,-1.6,-0.9,nt,0.2,-0.2
COc1ccc(C(=O)Nc2nc(CC(=O)NCCc3ccccc3OC)cs2)cc1,-1.8,-0.1,-2.2,22.7,0.1,1.3
O=C(NCc1ccccc1)[C@H]1CCCN1,0.8,-1.4,nt,nt,-0.6,0.2
COc1ccc(OC)c(C=Nc2ccccc2-c2nc3ccccc3[nH]2)c1,1.8,0.1,2.8,86.5*,2.7,12.3*
Cc1cccnc1NC(=O)c1ccc2c(c1)OCO2,1.0,-1.0,0.6,12.3,3.0,2.5
CC(C)(C)c1ccc(OCC(=O)Nc2ccc(C(=O)Nc3ccccc3C(=O)O)cc2)cc1,-0.2,-0.5,-0.5,2.7,0.5,-1.5
Cc1ccsc1/C=N\NC(=O)c1cc(C(C)(C)C)[nH]n1,2.5,-0.7,2.4,20.8,2.4,10.8*
CC(CCc1ccccc1)NCC#N (stereo not drawn),-0.1,-2.1,-1.1,-0.6,-2.1,-0.2
CCC(C(=O)NCc1ccco1)n1nc(C)c2c(C)n(-c3ccccc3)nc2c1=O (stereo not drawn),-0.1,-0.9,-0.4,-2.3,0.6,0.1
COc1ccc2nc(NC(=O)CSCC(=O)Nc3cc(C)on3)sc2c1,4.2*,0.1,0.4,-7.9,3.3,7.6
O=C1CN(c2ccccc2)C(=S)N1C(=O)c1ccc(Br)cc1,1.9,0.7,7.7*,3.0,3.8,13.7*
COc1cc(/C=C/c2ccc3cccc(O)c3n2)cc(Br)c1OC,0.5,-0.2,1.7,-1.9,0.5,11.5*
O=c1oc(-c2ccc(O)c(O)c2)cc2cc(O)cc(O)c12,2.2,0.8,7.6*,11.5,13.3*,9.2
CC(C)C(=O)O/N=C(\N)c1ccccn1,0.3,-1.4,0.8,-0.3,0.4,2.1
N#Cc1c(SCC(=O)Nc2nc3ccc(Br)cc3s2)sc2c(O)cc(=O)[nH]c12,0.0,-0.1,0.3,14.1,4.4,0.3
Cc1ccc(NC(=O)NNC(=O)c2cc3ccccc3cc2O)cc1C,-1.2,-0.5,0.4,5.1,2.2,1.3
Cc1cc(C)c(NC(=S)NC(=O)c2ccc(-c3ccccc3)cc2)c(C)c1,0.2,-1.6,1.3,0.8,1.2,-2.0
Cc1ccc(C)c(NC(=O)c2cc(-c3cccnc3)nc3ccccc23)c1,0.7,-1.3,6.3*,4.8,-0.3,-0.5
SMILES,DAX1 inh-1,ssDAF-12 act,DAX1 inh-2,AHR act,hcDAF-12 act,hgDAF-12 ag
CCc1cc2c(nc1CC)CCCN2S(=O)(=O)c1c(C)noc1C,0.3,-1.3,nt,nt,0.5,1.2
CN(C)c1cc(N/N=C/c2ccccc2C(F)(F)F)nc(N(C)C)n1,0.1,-1.0,0.3,54.8*,2.6,2.1
CC(C)(C)OC(=O)C[C@H]1C/C=C\C[C@@H](CC(=O)N[C@@H](CO)Cc2ccccc2)C(=O)NC[C@H](c2ccccc2)OC1=O,-0.1,-1.2,0.7,-1.6,0.1,-4.6
COC(=O)c1ccc(COc2ccc(/C=N/Nc3nc(C)cc(=O)[nH]3)cc2)cc1,0.8,-0.9,5.8*,9.1,1.7,5.3
CC(C)[C@H](NC(=O)[C@H](Cc1ccccc1)NC(=O)OC(C)(C)C)C(=O)N1CCC2CCN(S(=O)(=O)c3ccccc3)CC21 (stereo partly drawn),-0.4,-1.1,nt,nt,1.4,-1.5
COc1ccc(-c2cc3cc(OC)c(OC)cc3c(C)n2)cc1,0.6,-1.1,0.2,81.8*,-0.1,11.3*
O=C(O)c1ccc(N2CCCCC2)cc1,-0.1,-1.8,1.7,-2.5,-0.7,-0.2
COc1ccc(C(=O)N[C@H](C(=O)Nc2nc3ccccc3[nH]2)C(C)C)cc1,0.8,0.2,1.6,17.6,3.3,13.0*
Cc1ccc2c(=O)n3c(nc2c1)C(Cc1ccccc1)NC(=O)c1cc2ccccc2cc1-3 (stereo not drawn),2.3,1.2*,-0.3,nt,1.4,-1.1
CCN(CC)S(=O)(=O)c1ccc2nc(NC(=O)c3cccs3)sc2c1,0.4,-0.9,0.5,71.6*,5.2,1.7
O=C(NCc1ccccc1)C1COc2ccccc2O1 (stereo not drawn),1.2,-0.6,-1.1,18.4,3.5,1.2
CNC(=S)N(Cc1ccco1)Cc1cc2cc3c(cc2[nH]c1=O)OCCO3,-0.3,-1.3,-0.1,36.8,-1.1,0.7
CCOC(=O)CSc1nc2sc3c(c2c(=O)n1-c1ccc(C)cc1)CCN(C)C3,-0.1,-0.2,-1.2,nt,6.1*,0.0
C=CCn1c(SCC(=O)c2ccc(F)cc2)nnc1-c1ccc2c(c1)OCO2,-0.7,1.3*,0.3,0.7,-1.7,-3.4
CCCCCC1=CCC/C1=N\NC(=O)c1ccc2c(c1)OCO2,1.4,-1.9,-0.2,26.6,-0.4,11.6*
COc1ccc(C)cc1N(C(=O)c1cccc(F)c1)c1nc2ccccc2s1,0.2,0.0,0.2,37.4,6.5*,1.4
COc1ccc(C)c2sc(NC(=O)C3CC3)nc12,-0.7,-0.1,0.1,73.7*,4.8,-1.6
O=C(NCc1ccc2c(c1)OCO2)c1ccncc1,0.1,-0.3,0.9,9.4,-0.5,-1.8
Cc1cc(NC(=O)c2ccccc2)ccc1NC(=O)c1ccccc1Cl,-0.9,-1.8,0.3,22.1,-2.8,0.1
